Results: ChEMBL document CHEMBL2218924, “A broad activity screen in support of a chemogenomic map for kinase signalling research and drug discovery” (Biochem J, 2013)

Experiments:
[1] = target: T1, CDK3/cyclin E (Homo sapiens) (UniProt P24864+O96020+Q00526); details: at 1 µM
[2] = target: T1, CDK3/cyclin E (Homo sapiens); details: at 10 µM
[3] = target: T2, Cyclin-dependent kinase 5/CDK5 activator 1 (Homo sapiens) (UniProt Q00535+Q15078); details: at 1 µM
[4] = target: T2, Cyclin-dependent kinase 5/CDK5 activator 1 (Homo sapiens); details: at 10 µM
[5] = target: T2, Cyclin-dependent kinase 5/CDK5 activator 1 (Homo sapiens); details: at 1 µM; remark: listed apart in the source
[6] = target: T2, Cyclin-dependent kinase 5/CDK5 activator 1 (Homo sapiens); details: at 10 µM; remark: listed apart in the source
[7] = target: T3, CDK6/cyclin D3 (Homo sapiens) (UniProt P30281+Q00534); details: at 1 µM
[8] = target: T3, CDK6/cyclin D3 (Homo sapiens); details: at 10 µM
[9] = target: T4, Cyclin-dependent kinase 7/ cyclin H (Homo sapiens) (UniProt P51946+P50613); details: at 1 µM
[10] = target: T4, Cyclin-dependent kinase 7/ cyclin H (Homo sapiens); details: at 10 µM
[11] = target: T5, CDK9/cyclin T1 (Homo sapiens) (UniProt O60563+P50750); details: at 1 µM
[12] = target: T5, CDK9/cyclin T1 (Homo sapiens); details: at 10 µM
[13] = target: T6, Serine/threonine-protein kinase Chk1 (Homo sapiens) (UniProt O14757); details: at 1 µM
T6 sequence (whole entry): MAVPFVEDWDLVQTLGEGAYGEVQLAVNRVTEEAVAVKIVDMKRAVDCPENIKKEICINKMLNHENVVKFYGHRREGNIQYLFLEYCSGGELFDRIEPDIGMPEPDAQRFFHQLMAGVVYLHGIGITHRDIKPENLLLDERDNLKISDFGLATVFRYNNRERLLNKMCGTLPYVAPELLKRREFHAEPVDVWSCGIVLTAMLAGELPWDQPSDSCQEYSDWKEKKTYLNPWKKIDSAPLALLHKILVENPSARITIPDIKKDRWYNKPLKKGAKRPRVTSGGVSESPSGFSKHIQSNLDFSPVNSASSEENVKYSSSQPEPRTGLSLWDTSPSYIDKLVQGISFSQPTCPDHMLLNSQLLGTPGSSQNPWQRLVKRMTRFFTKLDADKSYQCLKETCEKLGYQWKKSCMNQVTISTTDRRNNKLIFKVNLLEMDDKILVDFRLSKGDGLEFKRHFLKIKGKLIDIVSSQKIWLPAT

[14] = target: T6, Serine/threonine-protein kinase Chk1 (Homo sapiens); details: at 10 µM
[15] = target: Serine/threonine-protein kinase Chk2 (Homo sapiens) (UniProt O96017); details: at 1 µM
Chain of Serine/threonine-protein kinase Chk2 (Homo sapiens) (O96017 whole entry, canonical isoform): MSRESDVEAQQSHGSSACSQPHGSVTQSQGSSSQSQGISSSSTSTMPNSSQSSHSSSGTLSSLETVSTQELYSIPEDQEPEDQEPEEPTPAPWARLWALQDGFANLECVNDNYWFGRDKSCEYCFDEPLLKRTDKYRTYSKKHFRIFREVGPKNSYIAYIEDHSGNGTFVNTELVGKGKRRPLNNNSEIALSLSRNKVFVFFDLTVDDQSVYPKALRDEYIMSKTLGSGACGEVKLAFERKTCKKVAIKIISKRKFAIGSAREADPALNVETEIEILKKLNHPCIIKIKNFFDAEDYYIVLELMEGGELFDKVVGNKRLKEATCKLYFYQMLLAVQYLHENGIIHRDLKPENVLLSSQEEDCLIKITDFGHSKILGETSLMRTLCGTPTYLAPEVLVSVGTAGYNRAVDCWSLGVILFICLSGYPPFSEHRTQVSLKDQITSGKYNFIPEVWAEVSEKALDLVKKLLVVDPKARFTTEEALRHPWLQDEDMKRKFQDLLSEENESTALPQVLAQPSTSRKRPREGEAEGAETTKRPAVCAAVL

[16] = target: Serine/threonine-protein kinase Chk2 (Homo sapiens) (UniProt O96017); details: at 10 µM
[17] = target: Casein kinase I isoform gamma-1 (Homo sapiens) (UniProt Q9HCP0); details: at 1 µM
Chain of Casein kinase I isoform gamma-1 (Homo sapiens) (Q9HCP0 whole entry, looked up, canonical isoform): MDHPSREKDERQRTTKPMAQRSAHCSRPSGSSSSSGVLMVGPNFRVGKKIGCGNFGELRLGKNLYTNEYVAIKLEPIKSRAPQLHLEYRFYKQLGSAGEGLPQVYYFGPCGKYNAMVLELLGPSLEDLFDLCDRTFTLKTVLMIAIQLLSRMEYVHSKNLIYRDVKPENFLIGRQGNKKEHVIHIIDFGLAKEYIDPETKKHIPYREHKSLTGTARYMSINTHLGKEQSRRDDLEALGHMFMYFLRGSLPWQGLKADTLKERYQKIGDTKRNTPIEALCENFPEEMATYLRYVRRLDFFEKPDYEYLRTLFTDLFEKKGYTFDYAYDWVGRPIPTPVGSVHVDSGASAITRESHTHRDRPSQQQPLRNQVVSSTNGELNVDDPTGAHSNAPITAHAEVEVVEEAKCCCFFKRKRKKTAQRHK

[18] = target: Casein kinase I isoform gamma-1 (Homo sapiens) (UniProt Q9HCP0); details: at 10 µM
[19] = target: Casein kinase I isoform delta (Homo sapiens) (UniProt P48730); details: at 1 µM
Chain of Casein kinase I isoform delta (Homo sapiens) (P48730 whole entry, looked up, canonical isoform): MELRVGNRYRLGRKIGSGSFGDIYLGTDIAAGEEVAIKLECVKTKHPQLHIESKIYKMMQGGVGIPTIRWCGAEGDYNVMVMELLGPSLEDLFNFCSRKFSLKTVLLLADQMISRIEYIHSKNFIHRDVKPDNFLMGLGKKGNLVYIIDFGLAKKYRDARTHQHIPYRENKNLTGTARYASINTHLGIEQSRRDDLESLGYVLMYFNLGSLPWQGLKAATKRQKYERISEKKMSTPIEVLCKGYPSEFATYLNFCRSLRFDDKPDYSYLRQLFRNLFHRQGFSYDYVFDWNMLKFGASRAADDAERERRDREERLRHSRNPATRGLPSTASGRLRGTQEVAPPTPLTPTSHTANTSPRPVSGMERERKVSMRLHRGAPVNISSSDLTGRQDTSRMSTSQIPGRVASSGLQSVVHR

[20] = target: Casein kinase I isoform delta (Homo sapiens) (UniProt P48730); details: at 10 µM

T1 sequence (O96020 whole entry, looked up): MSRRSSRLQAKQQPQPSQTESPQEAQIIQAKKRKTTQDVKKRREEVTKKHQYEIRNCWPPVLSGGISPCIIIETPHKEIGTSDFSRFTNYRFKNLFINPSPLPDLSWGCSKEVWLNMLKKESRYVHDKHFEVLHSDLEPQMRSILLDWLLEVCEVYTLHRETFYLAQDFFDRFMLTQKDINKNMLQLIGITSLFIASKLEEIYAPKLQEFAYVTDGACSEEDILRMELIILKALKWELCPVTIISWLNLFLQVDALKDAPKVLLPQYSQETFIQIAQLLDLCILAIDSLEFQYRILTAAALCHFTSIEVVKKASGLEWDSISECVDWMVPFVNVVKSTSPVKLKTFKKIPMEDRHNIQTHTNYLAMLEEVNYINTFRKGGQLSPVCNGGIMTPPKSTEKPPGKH
T1 sequence (P24864 whole entry, looked up): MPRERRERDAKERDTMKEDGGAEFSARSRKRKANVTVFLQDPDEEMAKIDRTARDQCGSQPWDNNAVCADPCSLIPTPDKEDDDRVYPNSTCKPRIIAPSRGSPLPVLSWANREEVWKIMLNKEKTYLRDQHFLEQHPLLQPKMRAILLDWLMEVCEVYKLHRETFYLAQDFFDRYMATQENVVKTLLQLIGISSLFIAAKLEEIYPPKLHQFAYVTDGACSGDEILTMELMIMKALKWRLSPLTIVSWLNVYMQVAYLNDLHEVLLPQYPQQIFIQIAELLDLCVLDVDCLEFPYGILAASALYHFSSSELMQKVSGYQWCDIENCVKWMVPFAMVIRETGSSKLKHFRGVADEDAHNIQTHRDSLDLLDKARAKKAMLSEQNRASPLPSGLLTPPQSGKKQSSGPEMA
T1 sequence (Q00526 whole entry, looked up): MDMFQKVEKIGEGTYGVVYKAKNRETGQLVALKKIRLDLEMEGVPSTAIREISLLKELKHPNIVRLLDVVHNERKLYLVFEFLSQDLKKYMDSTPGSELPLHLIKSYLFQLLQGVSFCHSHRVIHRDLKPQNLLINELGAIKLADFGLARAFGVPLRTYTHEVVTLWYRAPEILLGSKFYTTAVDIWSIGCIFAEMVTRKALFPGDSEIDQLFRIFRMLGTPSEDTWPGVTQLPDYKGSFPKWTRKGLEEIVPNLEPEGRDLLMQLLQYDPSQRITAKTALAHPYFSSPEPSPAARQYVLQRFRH
T2 sequence (Q00535 whole entry): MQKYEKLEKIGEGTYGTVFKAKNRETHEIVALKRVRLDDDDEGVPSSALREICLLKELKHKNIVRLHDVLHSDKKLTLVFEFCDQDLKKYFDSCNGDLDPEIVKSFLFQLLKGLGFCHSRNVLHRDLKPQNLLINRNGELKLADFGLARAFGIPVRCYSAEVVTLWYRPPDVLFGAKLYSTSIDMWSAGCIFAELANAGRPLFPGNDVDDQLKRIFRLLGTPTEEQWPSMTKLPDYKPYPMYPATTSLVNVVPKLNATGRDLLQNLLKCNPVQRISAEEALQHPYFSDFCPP
T2 sequence (Q15078 99-307 partner limits assumed): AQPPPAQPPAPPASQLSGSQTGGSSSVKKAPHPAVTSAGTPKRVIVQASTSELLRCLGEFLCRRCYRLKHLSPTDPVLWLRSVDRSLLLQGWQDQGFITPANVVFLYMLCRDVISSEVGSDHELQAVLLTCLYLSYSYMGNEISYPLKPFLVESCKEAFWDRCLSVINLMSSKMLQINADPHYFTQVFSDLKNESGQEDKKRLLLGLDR

SMILES	residual activity [1] [%]	residual activity [2] [%]	residual activity [3] [%]	residual activity [4] [%]	residual activity [5] [%]	residual activity [6] [%]	residual activity [7] [%]	residual activity [8] [%]	residual activity [9] [%]	residual activity [10] [%]	residual activity [11] [%]	residual activity [12] [%]	residual activity [13] [%]	residual activity [14] [%]	residual activity [15] [%]	residual activity [16] [%]	residual activity [17] [%]	residual activity [18] [%]	residual activity [19] [%]	residual activity [20] [%]
O=C1NC(=O)c2c1c1c3ccccc3[nH]c1n1cncc21	48	27	49	30	52	30	62	28	87	69	70	59	18	14	23	8	58	40	15	9
CSc1nc(-c2ccc(F)cc2)c(-c2ccnc(NC(C)c3ccccc3)c2)[nH]1 (stereo not given)	93	84		101					100	67	96		95	78	5	3	62	11	35	9
Oc1cccc(-c2nc(N3CCOCC3)c3oc4ncccc4c3n2)c1	118	97			92	91	91	67	86	96			93	100	100	68	90	98	83	72
O=C(c1ccccc1)c1ccc(N2CCOCC2)cc1O	96	97		88	91	96		89	87		89	47	86	90	86		86	100	88	92
CC(C)c1nn(-c2c(Cl)cccc2Cl)c2nc(Cc3ccc(OCCO)cc3)[nH]c(=O)c12	-1	-1	0	-1	-1	-1	43	9	15	1	2	0	93	95	91	80	74	89	79	53
CCCC(=O)Oc1ccc2[nH]c(C(=O)c3cc4ccccc4[nH]3)cc2c1	95	74		95	74	87	79	74	83	97	108	88	79	89	93	97	90	92	87	101
O=C(NC(NC(=S)Nc1ccc(F)c([N+](=O)[O-])c1)C(Cl)(Cl)Cl)C(c1ccccc1)c1ccccc1 (stereo not given)	100	93	98			83	97	94			101	95				82	94	55	45	64
O=C1Nc2ccc(Cl)cc2/C1=C/c1cc(Cl)c(O)c(Cl)c1	90	73	97	77	97	80	89	86	84	87	90	69	75	64	76	25	89	75	77	35
O=C(O)/C=C/c1cc(Br)c(Br)c(Br)c1Br	103	87	94	84		76	100	95	104	89	69	13	107	97	59	33	103	76	56	12
O=C(c1cc2cc(O)ccc2[nH]1)c1cc2cc(O)ccc2[nH]1	51	8	23	4	37	6	38	7	76	41	26	4	76	47	60	22	50	10	74	37
COc1cc2nccc(Oc3ccc(NC(=S)NC(=O)c4ccccc4C)cc3)c2cc1OC	89	74	85	86	97	86	78	77	75	87	92	89	83		48	23	91	63	85	62
COc1cc2c(cc1OC)-c1n[nH]c(Nc3cccc(F)c3)c1C2	78	46	82	53	81	61	76	71	83	75	99	50	72	75	82	70		73	76	39
Nc1ncnc2c1cnn2-c1ccccc1	95	86			92	79	95	85	86	88	102	73	91	83	92		98	99	85	36
Nc1n[nH]c2nc3ccccc3nc12	83	28	80	35	92	41	92	69	89	76	59	36	90	79	82	61	79	69	75	34
O=C1NC(=O)C(c2cn(CCCn3ccnc3)c3ccccc23)=C1Nc1ccccc1	51	13	64	20	71	24	82	68	77	64	14	3	75	37						75
Cn1sc(=O)n(Cc2ccccc2)c1=O	83	79	81	81	97	97	89	82	99	86	93	79	88	90	71	67	96	89	81	84
N#C/C(=C1/Nc2ccccc2S1)c1ccnc(NCCc2cccnc2)n1	84	44	74	54	88	49	100	63	80	54	8	3	97	84	80	48	77	29	52	8
CC(C)N(CCC(=O)c1ccc2ccccc2c1)Cc1ccccc1	86	77	87		79	81	87	78	83	82					100	72	82			
CC(C)(C)n1nc(Cc2cccc3ccccc23)c2c(N)ncnc21	86	63	110	82	87	86	87	97	86	90	101	65	86	102	96	48			40	3
Nc1nc(Nc2ccc(S(N)(=O)=O)cc2)nn1C(=O)c1c(F)cccc1F	3	0	0	0	-1	0	57	12	57	10	0	0	82	31	52	11			100	
O=C1NC(=O)C(c2cn(CCCO)c3ncccc23)=C1c1cnccn1	93	70	73	51	90	61			71	54	89	82			88	79	93	90	79	79
NC(=O)Nc1sc(-c2ccc(F)cc2)cc1C(N)=O	73	43	70	33	81	33	78	33	87	61	89	42	37	7	34	4	104	71	71	31
Nc1ncnc2c1c(-c1ccc(Oc3ccccc3)cc1)cn2C1CCCC1	90	81	78	58	80	76	85	66	78	95	99	96	83	113	79	24	88	73	56	8
O=c1cc(N2CCNCC2)oc2c(-c3ccccc3)cccc12	102	84	100	71	100	82	93	94	94	81	79	42	83	85	90	91	97	97	88	85
